Sampled rows, rich in hits. Any-hit rate of the full collection: about 11%.
IMPase inh: qHTS Assay for Identifying the Cell-Membrane Permeable IMPase Inhibitors. CHO-M1 cells, IP1 accumulation, HTRF TR-FRET ratio. inhibition (IP1 accumulation), % at 46.1 µM. 120,000 tested, under 10 active; active = well fitted curve in the direction sought with a large enough effect in the signal ratio, not every such curve was filed as active; inconclusive = small, poorly fitted or top-dose-only effect, or a change in a side signal; inactive = no such curve, though single readings can be large or run the other way; the % refers to the signal ratio;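 note: cells stimulated with carbachol in lithium chloride buffer; plate controls were DMSO basal wells for no effect and reference inhibitor wells for full effect; higher means more IMPase inhibition seen as more IP1 and lower FRET ratio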
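Measured: the HTRF emission ratio (665/620 nm) plus the 620 nm donor channel, each fitted to the Hill equation to give AC50. Cells were CHO-M1 given compounds up to 46 uM and a 30 min carbachol stimulation at 37C.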
ALDH1A1 block: qHTS Assay for Inhibitors of Aldehyde Dehydrogenase 1 (ALDH1A1); Aldehyde dehydrogenase 1A1 (Homo sapiens), P00352; Purified ALDH1A1, NADH fluorescence, propionaldehyde substrate; Potency, µM (doses to about 75.3 µM), inactives show at the top dose activity, negative = inhibition, hits mostly inhibitors; actives 7.3% (n = 220,000); active = well fitted inhibition curve with a large enough effect, not every such curve was filed as active; inconclusive = small, poorly fitted or top-dose-only effect, or another doubt; inactive = no such curve, though single readings can be large or run the other way;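 note: potency is the fitted concentration of half-maximal effect; plate controls were no enzyme wells and a reference inhibitor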
PNC assembly inh: High Content Assay for Compounds that inhibit the Assembly of the Perinucleolar Compartment; PC3M PTB-GFP, PNC prevalence imaging, 16 h; active compounds read low; activity change (PNC), negative = inhibition, % at 10 µM; actives 3.1% (n = 140,000);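 active = readout at or below -70, meaning at least 70% loss of cells showing the perinucleolar compartment, a nuclear body marking cancer cells; inconclusive = readout between -30 and a set limit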;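 note: plate controls were DMSO wells for no effect and camptothecin positive control wells for full effect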
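Compounds are pinned in duplicate onto adhered PC3M cells stably expressing GFP-tagged PTB and incubated 16 h at 37 C. Cells are then fixed, nuclei stained with Hoechst, and PNC-positive cells counted.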
HPGD block: qHTS Assay for Inhibitors of HPGD (15-Hydroxyprostaglandin Dehydrogenase); Potency, µM, for inactives: top-dose activity change, negative = inhibition, actives largely listed as inhibitors; actives 4.3% (n = 150,000); purified HPGD, NADH fluorescence kinetic, PGE2 substrate; 15-hydroxyprostaglandin dehydrogenase [NAD(+)] (Homo sapiens), P15428; active = well fitted inhibition curve with a large enough effect, not every such curve was filed as active; inconclusive = small, poorly fitted or top-dose-only effect, or another doubt; inactive = no such curve, though single readings can be large or run the other way; note: potency is the fitted concentration of half-maximal effect
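20 nM HPGD preincubated 15 min at room temperature with compound in 50 mM Tris-HCl pH 8, 0.01% Tween 20. Started with 1 mM NAD+ and 30 uM prostaglandin E2; NADH fluorescence (360/450 nm) read 5 times over 30-s intervals, last minus first.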
NPSR antag: qHTS Assay for Antagonists of the Neuropeptide S Receptor: cAMP Signal Transduction; CHO-NPSR cells, cAMP TR-FRET, antagonist mode; Q6W5P4; actives 1% (n = 220,000); Potency, µM (top dose mostly 38.3 µM), inactives show at the top dose activity change, negative = inhibition, most hits filed as inhibitors; AID 1461, 2008; note: potency is the fitted concentration of half-maximal effect; nearly all actives have a fitted effect of over 50% in size
Target sequence (Q6W5P4 whole entry, looked up): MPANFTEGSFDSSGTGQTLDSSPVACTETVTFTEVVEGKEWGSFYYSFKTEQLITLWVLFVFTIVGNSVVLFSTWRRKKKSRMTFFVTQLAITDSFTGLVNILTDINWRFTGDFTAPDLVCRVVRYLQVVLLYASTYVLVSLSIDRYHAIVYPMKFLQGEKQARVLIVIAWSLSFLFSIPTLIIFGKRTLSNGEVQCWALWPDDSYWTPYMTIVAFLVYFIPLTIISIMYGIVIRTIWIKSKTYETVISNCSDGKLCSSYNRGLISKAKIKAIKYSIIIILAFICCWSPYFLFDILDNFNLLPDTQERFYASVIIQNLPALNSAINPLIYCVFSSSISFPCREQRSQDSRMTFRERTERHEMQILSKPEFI
IMPase Li cell: qHTS Assay for Identifying the Cell-Membrane Permeable IMPase Inhibitors: Potentiation with Lithium; CHO-M1 cells, IP1 TR-FRET (IP-One), carbachol + lithium; Potency, µM (top dose mostly 59.4 µM), for the others: at the top dose activity, negative = IMPase inhibition, usual class: inhibitors; actives 0.35% (n = 210,000);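 note: IP1 builds up when IMPase is blocked and the TR-FRET signal falls; potency is the fitted concentration of half-maximal effect; plate controls were basal vehicle for no effect and high inhibitor control for full effect; nearly all actives have a fitted effect of over 50% in size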
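CHO cells stably expressing M1 receptor (2000/well, cultured 16–30 h) treated 30 min at 37C with compound plus low lithium. Cytosolic IP1 by TR-FRET (665/620 ratio and 620 channel) after 10 min lysis; AC50 by Hill fit.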
Starred values were filed as active, the others as inactive; ? = inconclusive; nt = no result shown; [ ] = another dose, or the depositor's remark. Unless noted, calls come from the whole dose curve; as a rule, active = well fitted curve in the direction sought with a large enough effect; inconclusive = small, poorly fitted or top-dose-only effect, or another doubt; inactive = no such curve, though single readings can be large; an effect the other way counts as inactive or inconclusive. Unless noted, % is set by controls: 0 for no effect and ±100 for the full control effect.

SMILES	IMPase inh	ALDH1A1 block	PNC assembly inh	HPGD block	NPSR antag	IMPase Li cell
Cc1ccccc1OCC1CN(CN2CCOCC2)C(=O)O1 (stereo not given)	1	3%	-87*	-1%	-7%[46.1 µM]	2%[38.3 µM]
CC1(C)CC(CCC(=O)NC(=S)Nc2ccccc2Cl)C(=O)O1 (stereo not given)	nt	13µM*	nt	nt	-2%	5%
O=C(CN1CCN(S(=O)(=O)c2ccc(Cl)cc2)CC1)Nc1ccc(N2CCOCC2)cc1	-12	3%	25	-2%	10%	-2%
CCc1nnc(NS(=O)(=O)c2ccc(N=Cc3c(C)[nH]n(-c4ccc(Cl)cc4)c3=O)cc2)s1	nt	?	0	?	-43%	21%
Cc1ccc(NC(=O)/C=C/c2ccccc2Cl)cc1Cl	-1	nt	nt	nt	nt	nt
Cc1cc(N2CCCC2)ccc1/C=C1\NC(=S)N(C)C1=O	nt	4.5µM*	nt	nt	?	66%
O=C1NC(=S)SC1=C1CCCC1	-1	?	14	35µM*	-9%[46.1 µM]	-3%[38.3 µM]
O=c1c(-c2cc(F)cc(F)c2)nc2cnc(N3CCNCC3)nc2n1C1CC1	nt	?	nt	nt	nt	-3%
COCC(C)n1c(SCC(=O)N2CCc3ccccc3C2)nc2ccccc2c1=O (stereo not given)	nt	-13%	-121*	-12%	-2%	6%
Cc1cc2cc(C(c3nnnn3Cc3ccco3)N3CCc4ccccc43)c(=O)[nH]c2cc1C (stereo not given)	6	7.9µM*	-6	nt	?	nt
Cc1cnc(C(=O)OCC(=O)N2c3ccccc3CC2C)cn1 (stereo not given)	nt	1%	nt	nt	7%	1%
COc1ccc(NC(=O)Cc2ccc(Cl)c(Cl)c2)cn1	nt	0%	nt	nt	-5%	-7%
COC(=O)c1oc(-c2ccccc2)nc1C	nt	0%	nt	nt	6%	8%
S=c1[nH]nc(-c2ccccc2)n1/N=C/c1ccc(-c2ccccc2Cl)o1	nt	7%	-100*	3.2µM*	-52%	20%
CCn1c(SCC(=O)N2CCCc3ccccc32)nc2c1c(=O)n(C)c(=O)n2C	2	-10%	-25	-4%	-7%[46.1 µM]	-9%[38.3 µM]
COc1cc(S(=O)(=O)N2CCN(C)CC2)c(OC)cc1Cl	-5	-5%	31	-7%	2%[46.1 µM]	34%[38.3 µM]
COc1ccc(OC)c(NC(=O)c2ccc3c(=O)n(CCc4ccccc4)c(=S)[nH]c3c2)c1	-10	-1%	27	-20%	-27%	1%
NC(N)=NS(=O)(=O)c1ccc(NC(=S)NC(=O)c2ccc3c(c2)OCO3)cc1	nt	25µM*	nt	nt	9%	?
Nc1c(C(=O)CCC(=O)O)oc2ccc(Cl)cc12	-1	?	30	?	-10%[46.1 µM]	-12%[38.3 µM]
CCCCNC(=O)CSc1nc2cc3c(cc2c(=O)n1Cc1ccco1)OCO3	nt	?	nt	nt	-16%	9%
Nc1nonc1C(=Nc1ccccc1)NO	-3	3%	20	-18%	4%[46.1 µM]	2%[38.3 µM]
Clc1cccc(-c2nn3c(Cn4cnc5ccccc54)nnc3s2)c1	-1	10µM*	?	25µM*	-26%[46.1 µM]	17%[38.3 µM]
O=C(CCCc1cccs1)Nc1ccc2c(c1)OCO2	nt	0%	nt	nt	-7%	12%
COc1ccc(-n2c(=O)cnc3cnc(Oc4ccccc4)nc32)cc1	nt	?	nt	-5%	nt	1%
COc1ccc(Oc2coc3cc(OC(=O)/C=C/c4ccc(F)cc4)ccc3c2=O)cc1	1	3%	35	nt	-2%[46.1 µM]	nt
CC(C)N(C(=O)C[n+]1ccc(/C=N/O)cc1)C(C)C	nt	16%	-10	-8%	-6%	2%
Cc1cc(O)c(C=O)c2c1C(=O)Oc1c(COC(=O)/C=C/C(=O)O)c(O)c(C(=O)O)c(C)c1O2	nt	4.5µM*	nt	1.4µM*	nt	-21%
O=C(Nc1cccc(F)c1)N1CC[C@@]2(CCCNC2)C1	nt	25µM*	nt	-10%	nt	15%

Compound activity from PubChem BioAssay.
